Bioassay records from PubChem.
A selection: hits, their analogues and other compounds. The true share with any hit is near 2.8%.
proKLK7 act: activators of human kallikrein-7 zymogen | P49862 | purified proKLK7, EDANS-DABCYL substrate fluorescence; 100% is mature enzyme control, 0% vehicle | activation, % at 7 µM | hit rate 0.9% among 370,000 | AID 652039;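 active = activation above the mean of all tested compounds plus 3 SD, computed per campaign excluding outliers beyond control limits, cut at about 13% in these data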
Target sequence (P49862 whole entry, looked up): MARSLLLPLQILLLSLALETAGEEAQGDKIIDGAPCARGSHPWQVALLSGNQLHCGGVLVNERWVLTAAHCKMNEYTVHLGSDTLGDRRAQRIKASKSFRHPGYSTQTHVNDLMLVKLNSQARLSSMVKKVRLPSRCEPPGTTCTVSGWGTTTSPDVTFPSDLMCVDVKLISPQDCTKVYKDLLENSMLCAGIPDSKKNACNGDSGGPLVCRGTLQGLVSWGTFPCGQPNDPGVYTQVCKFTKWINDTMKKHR
SMARCA2 activ: SMARCA2 function activation, primary screen | activation, % at 9.1 µM | MG213 cells, MMTV-luciferase reporter, dexamethasone, overnight | hit rate 1% among 370,000; in the data active = activation above about 7.8%;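 also: 0% = vehicle wells and 100% = reference activator wells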
MsrA inh: inhibitors of bovine MsrA; AID 651718; purified bovine MsrA, absorbance read-out; hit rate 0.75% among 360,000; inhibition, % at 15.5 µM; in the data active = inhibition above about 4.5%;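 also: 0% = vehicle wells with enzyme and 100% = reference inhibitor wells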
MsrA act: activators of bovine methionine sulfoxide reductase A; AID 602163; hit rate 0.3% among 360,000; activation, % at 10.6 µM; purified bovine MsrA, absorbance read-out; in the data active = activation above about 7.5%;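 also: 0% = vehicle and 100% = reference activator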
proKLK7 act conf: proKLK7 activation, confirmation | shares compounds with proKLK7 act | purified proKLK7, EDANS-DABCYL substrate fluorescence; scaled: vehicle 0, mature enzyme 100 | activation, % at 7 µM | hit rate 68% among 3,200;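 active = activation, as change over the incubation, above the mean of all tested compounds plus 3 SD, cut at about 13% in these data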
EDANS interfere: optically interferes with EDANS-DABCYL signal, flagging KLK7 hits; shares compounds with proKLK7 act; EDANS-DABCYL substrate fluorescence interference, no enzyme, 4 h; solvent 0%, active enzyme control 100%; activation, % at 7 µM; hit rate 80% among 3,200; AID 686952;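 active = activation above the all-compound mean plus 3 SD, ignoring values outside control-based bounds, cut at about 4.8% in these data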;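 also: value is the 4 h activation minus the activation read at time zero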
* marks the source's active call; other numbers are inactive results.

`CCc1cc2c(COC(=O)CCNS(=O)(=O)c3cccc(C(F)(F)F)c3)cc(=O)oc2cc1O` gave proKLK7 act 48.0*, SMARCA2 activ -4.3, MsrA inh 1.7, MsrA act -7.3, proKLK7 act conf 55.9* and EDANS interfere 56.6*.
For COc1ccc(-c2cc(C(=O)Nc3ccc(C(N)=O)cc3)c3ccccc3n2)cc1OC the results were proKLK7 act 18.3*, SMARCA2 activ 2.0, MsrA inh 0.8, MsrA act -4.8, proKLK7 act conf -34.0 and EDANS interfere -28.6.
For COc1ccccc1N1C(=O)c2ccccc2NC1c1cc(OC)c(OC)c(OC)c1 (stereo not given) the results were proKLK7 act 22.9*, SMARCA2 activ -0.3, MsrA inh -0.1, MsrA act -2.4, proKLK7 act conf 13.8* and EDANS interfere 14.6*.
`COc1ccc(CN2CCNC(=O)C2CC(=O)N(C)C2CCCCC2)cc1OC` (stereo not given) gave proKLK7 act 0.8, SMARCA2 activ 3.2, MsrA inh 0.5 and MsrA act 1.0.
`CCOC(=O)C1=CCN(S(=O)(=O)c2cccc(Cl)c2)C1c1ccc(Cl)c(Cl)c1` (stereo not given) gave proKLK7 act -0.3, SMARCA2 activ -3.4 and MsrA inh 0.7.
Cc1coc2c(C)c3oc(=O)c(CCC(=O)N[C@@H](C)C(=O)N[C@@H](Cc4ccccc4)C(=O)O)c(C)c3cc12 was read as proKLK7 act 22.6*, SMARCA2 activ 0.9, MsrA inh 2.3, MsrA act -3.4, proKLK7 act conf 41.0* and EDANS interfere 36.5*.
For Cc1ccc(NC(=O)C2(C)CCCN(C(C)C)C2)cc1C (stereo not given) the results were proKLK7 act 0.9, SMARCA2 activ -0.8, MsrA inh -1.1 and MsrA act -8.2.
Screening CCOC(=O)c1nc2nc(-c3cccs3)cc(C(F)(F)F)n2n1 returned proKLK7 act 61.6*, SMARCA2 activ -0.2, MsrA inh 0.7, MsrA act -4.7, proKLK7 act conf 65.1* and EDANS interfere 61.5*.
For COc1ccc(C2Nc3ccccc3C(=O)N2NS(C)(=O)=O)cc1 (stereo not given) the results were proKLK7 act 61.3*, SMARCA2 activ -1.9, MsrA inh 0.9, MsrA act -2.9, proKLK7 act conf 11.4 and EDANS interfere 10.6*.
O=C(CSc1nnc(-c2cccnc2)n1-c1ccccc1)Nc1cccc2ccccc12 was read as proKLK7 act -0.3 and SMARCA2 activ -3.9.
Cc1ccc(NC(=O)C2=C(O)c3ccccc3N(C)S2(=O)=O)cc1 was read as proKLK7 act 51.4*, SMARCA2 activ -1.9, MsrA inh 1.1, MsrA act -4.9, proKLK7 act conf 6.4 and EDANS interfere 9.3*.
Screening Clc1cccc(-c2cc3nc4c(c(N5CCN(c6cnccn6)CC5)n3n2)CCCC4)c1 returned proKLK7 act -0.4, SMARCA2 activ 1.9, MsrA inh 0.8 and MsrA act -4.2.
`C=CCN1C(=O)c2n[nH]c(C(C)C)c2C1c1ccc2c(c1)OCO2` (stereo not given) gave proKLK7 act 0.5, SMARCA2 activ 1.1 and MsrA inh 0.2.
Screening NC(=S)N/N=C/c1ccccc1OC(=O)c1cc2ccccc2oc1=O returned proKLK7 act 42.5*, SMARCA2 activ -0.6, MsrA inh 4.6*, MsrA act 0.1, proKLK7 act conf 228.5* and EDANS interfere 200.4*.
For COc1cc(C(=O)Nc2cccc(-c3cn4cccnc4n3)c2)cc(OC)c1OC the results were proKLK7 act 30.0*, SMARCA2 activ -4.0, MsrA inh 2.6, MsrA act -2.6, proKLK7 act conf -9.3 and EDANS interfere -11.2.
Cc1nc2cc3ccccc3cc2s1 was read as proKLK7 act -0.8, SMARCA2 activ -0.2, MsrA inh 0.2 and MsrA act -4.0.
Screening Cc1nnc(SCc2nc3ccccc3s2)n1-c1ccccc1 returned proKLK7 act -1.4, SMARCA2 activ 7.2, MsrA inh 0.8 and MsrA act -0.9.
`CSc1ccccc1C(=O)Nc1ccc(C)c(C)c1` gave proKLK7 act 0.0, SMARCA2 activ 2.3, MsrA inh 0.2 and MsrA act -3.8.
Nc1nc(N)c2c(ccc3nccc32)[nH]1 was read as proKLK7 act 195.4*, SMARCA2 activ 3.4, MsrA inh 1.2, MsrA act -11.1, proKLK7 act conf 76.3* and EDANS interfere 80.7*.
For CCOC(=O)[C@@H]1CSCCS(=O)(=O)N1 the results were proKLK7 act -0.1, SMARCA2 activ -4.4, MsrA inh 1.0 and MsrA act -1.9.
CC(C)Oc1cc(F)ccc1-c1cc(C(=O)Nc2cccc(C(F)(F)F)c2)[nH]n1 was read as proKLK7 act -0.2, SMARCA2 activ -3.5, MsrA inh 1.4 and MsrA act -0.3.
N/C(=N\NC(=O)c1ccccc1)c1cc2ccccc2oc1=O was read as proKLK7 act -0.7, SMARCA2 activ 3.3, MsrA inh 2.2 and MsrA act -4.4.
Screening CC(C)[C@H](NC(=O)N1CCOCC1)C(=O)N1CCC[C@H]1C(=O)NCc1ccccc1 returned proKLK7 act 0.6, SMARCA2 activ -2.3 and MsrA inh 0.4.
Screening N=c1c(C(=O)NCCN2CCOCC2)cc2c(=O)n3ccccc3nc2n1CCc1ccccc1 returned proKLK7 act 24.3*, SMARCA2 activ -0.1, MsrA inh 0.3, MsrA act -0.5, proKLK7 act conf 7.6 and EDANS interfere 10.5*.
COc1cccc(C(=O)Nc2cc(-c3cn4cccnc4n3)ccc2C)c1 was read as proKLK7 act 30.7*, SMARCA2 activ 0.3, MsrA inh 1.9, MsrA act -2.6, proKLK7 act conf 12.3 and EDANS interfere -1.6.
`C#CCN1CC(N(C)CCOC(=O)c2cccs2)CS1(=O)=O` (stereo not given) gave proKLK7 act 0.1 and SMARCA2 activ 0.8.
Cc1ccc2nc(NC(=O)c3ccc(Cn4cc(Cl)cn4)o3)sc2c1 was read as proKLK7 act 57.0*, SMARCA2 activ -2.0, MsrA inh 1.3, MsrA act -2.5, proKLK7 act conf -100.1 and EDANS interfere -80.7.
For Cc1ccc2nc(NCCO)nc(-c3ccccc3)c2c1 the results were proKLK7 act 19.1*, SMARCA2 activ -1.7, MsrA inh -0.3, MsrA act -2.3, proKLK7 act conf -0.3 and EDANS interfere -4.1.
COc1cccc(Nc2nc(C(N)Cc3ccccc3)cs2)n1 (stereo not given) was read as proKLK7 act -0.5, SMARCA2 activ 0.1, MsrA inh -1.9 and MsrA act 1.0.
Screening CC(CC(=O)Nc1ccc2c(c1)c(=O)n(C)n2Cc1ccc(F)cc1)C(F)(F)F (stereo not given) returned proKLK7 act 15.5*, SMARCA2 activ -2.5, MsrA inh 0.4, MsrA act -0.5, proKLK7 act conf -7.7 and EDANS interfere -10.8.
